Screen size: about 360,000 compounds; about 3,100 (0.86%) were called active. Many of the other results were omitted from the sample, so actives are more common in it than they were. Unmarked numbers belong to inactive results.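 Rule for the calls: active = inhibition or corrected inhibition above about 18%, plus a signal ratio from 0.5 to 1.5 (limit read from the data, passing the limit was not always enough); inactive = the rest.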
Each compound was assayed against Neuropilin-1 (Homo sapiens) (UniProt O14786) (assay: modulators of CendR peptide binding to NRP-1, primary screen, biochemical, fluorescence polarization, uHTS (AID 602438)). Conditions: FAM-RPARPAR peptide binding to NRP-1, fluorescence polarization; at 25 µM; hits give high values.
Chain of Neuropilin-1 (Homo sapiens) (O14786 whole entry, looked up): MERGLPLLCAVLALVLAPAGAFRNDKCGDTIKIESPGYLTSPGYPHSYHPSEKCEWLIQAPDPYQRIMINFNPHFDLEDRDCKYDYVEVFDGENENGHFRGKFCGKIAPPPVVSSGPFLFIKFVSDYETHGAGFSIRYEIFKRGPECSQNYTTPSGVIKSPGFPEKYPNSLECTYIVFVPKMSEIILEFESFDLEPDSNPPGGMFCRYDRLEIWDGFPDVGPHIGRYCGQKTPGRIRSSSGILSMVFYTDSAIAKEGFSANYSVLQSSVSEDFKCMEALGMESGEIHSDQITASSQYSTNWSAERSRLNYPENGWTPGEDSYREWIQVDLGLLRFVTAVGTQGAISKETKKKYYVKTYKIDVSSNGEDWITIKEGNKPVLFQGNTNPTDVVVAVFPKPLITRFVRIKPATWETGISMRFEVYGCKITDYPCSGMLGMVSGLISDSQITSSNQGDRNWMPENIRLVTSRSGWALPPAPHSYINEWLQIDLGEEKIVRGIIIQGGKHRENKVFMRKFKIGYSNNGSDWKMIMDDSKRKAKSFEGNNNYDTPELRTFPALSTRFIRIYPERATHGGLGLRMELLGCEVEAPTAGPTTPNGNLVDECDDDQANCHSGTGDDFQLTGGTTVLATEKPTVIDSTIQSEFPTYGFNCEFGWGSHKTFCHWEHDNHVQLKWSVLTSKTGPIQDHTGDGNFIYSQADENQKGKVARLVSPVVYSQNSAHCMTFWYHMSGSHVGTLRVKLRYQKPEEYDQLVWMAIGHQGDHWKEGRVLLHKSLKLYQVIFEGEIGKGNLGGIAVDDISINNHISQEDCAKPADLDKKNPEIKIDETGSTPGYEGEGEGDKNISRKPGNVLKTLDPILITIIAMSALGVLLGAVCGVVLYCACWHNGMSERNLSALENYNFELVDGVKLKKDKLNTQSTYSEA

Point of comparison: Cc1cc(C(=O)Nc2ccc(C)c(S(=O)(=O)N3CCOCC3)c2)c2ccccc2n1, inhibition -3.5%. Against it:
- CCOC(=O)c1c(C)nn(-c2ncccc2NC(=O)CCC(=O)O)c1C — higher, 21.7%
- CC(C)(CNC(=O)c1cc(=O)[nH]c2ccccc12)N1CCOCC1 — higher, 9.2%
- Cc1ccc(O)c(NC(=O)c2cc(-c3ccco3)on2)c1 — lower, -12.1%
- CC(C)Oc1ccc(C(CC(=O)N2CCOCC2)C(C)C)cc1 (stereo not given) — higher, 9%
- CCN(CC)C(=O)CSC(Nc1cccc(F)c1)=C(C#N)C#N — lower, -180%
- O=C1C2C3C=CC(C3)C2C(=O)N1c1ccc(-c2nc3ccccc3c(=O)o2)cc1 (stereo not given) — higher, 0.6%
- COc1ccc(CN2CCCC(N3CCc4ccccc4C3)C2)c(O)c1 (stereo not given) — higher, 5%
- COc1cc(C2c3cc4c(cc3C(O)C3COC(=O)C23)OCO4)cc(OC)c1OC (stereo not given) — lower, -3.6%
- CC(C)(C)NC(=O)C(=O)NCc1ccncc1 — higher, -1.7%
- CCCN1C2CCCC1CC(NC(=O)NC13CC4CC(CC(C4)C1)C3)C2 (stereo not given) — higher, 5.4%
- Cc1ccccc1NC(=O)CSc1ccc2nnc(-c3ccccn3)n2n1 — higher, 8.8%
- CCOc1cc(/C=N/NC(=O)c2ccncc2)cc(Br)c1O — higher, 2.3%
- O=C(N/N=C/c1ccc(Br)o1)c1cncc(Br)c1 — higher, 2.7%
- Cc1ccccc1Cn1c(C)c(C(=O)NCc2cccc(C(F)(F)F)c2)sc1=O — higher, -0.6%
- O=C1c2ccccc2C(O)N1Cc1ccccc1 (stereo not given) — higher, -0.3%
- CCOC(=O)C1=C(c2ccccc2)NC(=O)NC1c1cc(OC)c(OC)cc1OC (stereo not given) — higher, -1.4%
- Nn1c(SCC(=O)NC(=O)NC2CCCC2)nnc1-c1ccccc1F — higher, -0.3%
- Nn1c(SCC(=O)NC2CCCC2)nnc1-c1ccccc1F — higher, 6.4%
- COC(=O)c1cccc(N(C(=O)CNC(=O)c2cccs2)C(C(=O)NCC2CCCO2)c2ccc(OC)c(OC)c2)c1 (stereo not given) — higher, 6.4%
- Cc1cccc(C(=O)Nc2ccccc2C(=O)NCc2cccnc2)c1 — higher, 3.7%

COc1ccc(NC(=O)c2cc(=O)[nH]c3ccccc23)cc1S(=O)(=O)N1CCOCC1 was tested, and the inhibition was 26.2% (active).
With COc1c(O)ccc2c1CN1CCc3cc4c(cc3C1C2)OCO4 (stereo not given) the inhibition was 30% (active).
With Cc1ccc(C(=O)N/N=C\c2cc(Br)c(Br)o2)cn1 the inhibition was 28.3% (active).
For Cc1nnc(SCC(=O)NC(=O)NC2CCCC2)n1N, the inhibition was 30.1% (active).
